# HP1b binding inh: inhibitors of HP1-beta chromodomain binding to methylated histone tails; AlphaScreen HP1-beta / biotin-H3K9me3 peptide binding; Potency, µM (series often up to 114 µM), for the others: at the highest dose activity change, negative = inhibition, usual class: inhibitors; actives 0.56% (n = 390,000); note: nearly all actives have a fitted effect of over 70% in size
#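 AlphaScreen: HP1-beta (50 nM) preformed 30 min with biotin-H3(1-18)K9me3 peptide (50 nM) in PBS pH 7.4, 0.01% Tween-20. Compound added for 30 min at RT, then streptavidin donor/nickel chelate acceptor beads (10 ug/mL) for 30 min.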
# L3MBTL1 block: L3MBTL1 (human) inhibition | Q9Y468 | AlphaScreen L3MBTL1–H3K9me1 peptide binding | Potency, µM (series often up to 57.1 µM), for the others: at the top dose activity, negative = inhibition, most hits filed as inhibitors | actives 0.66% (n = 230,000) | AID 485360; note: % is set by controls: 0 for no effect and ±100 for the full control effect; nearly all actives have a fitted effect of over 60% in size
#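 Displacement of a biotinylated histone H3(1-15) peptide monomethylated at Lys9 (75 nM) from L3MBTL1 (50 nM) was measured by AlphaScreen after a 30 min room-temperature compound incubation; cefsulodin titration served as intraplate control.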
# BAZ2B block: inhibitors of human BAZ2B bromodomain; AlphaScreen BAZ2B-H3K14Ac peptide displacement; Potency, µM (highest dose often 114 µM), for the others: top-dose activity change, negative = inhibition, hits mostly inhibitors; actives 4.4% (n = 360,000); Q9UIF8; AID 504333; note: % is set by controls: 0 for no effect and ±100 for the full control effect; nearly all actives have a fitted effect of over 60% in size
#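 AlphaScreen luminescence quantifies BAZ2B engagement of H3K14Ac peptide; the protein and biotinylated peptide are both at 50 nM final, buffer PBS pH 7.4 with 0.01% Tween-20, all steps at room temperature.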
# Sfp PPTase inh: inhibitors of Bacillus subtilis Sfp phosphopantetheinyl transferase; Biochemical Sfp PPTase activity, qHTS; Potency, µM, for the others: largest response in the series, negative = inhibition, usual class: inhibitors; actives 3.5% (n = 310,000); AID 1490;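 note: the enzyme is Sfp with the accession as filed and its product quenches rhodamine fluorescence; 0% = enzyme reaction without inhibitor and -100% = no enzyme wells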
#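 Compounds were incubated with enzyme (final 15 nM) for 15 min at room temperature before substrate addition started the reaction. Fluorescence at 525 nm excitation, 598 nm emission was recorded immediately and after 30 minutes.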
# JMJD2A Tudor: JMJD2A Tudor domain (human) inhibition; AlphaScreen JMJD2A-Tudor / H3K4me3 peptide binding; O75164; Potency, µM (doses to about 114 µM), for the others: at the top dose activity change, negative = inhibition, most hits filed as inhibitors; AID 504339; actives 4.4% (n = 390,000); note: % is set by controls: 0 for no effect and ±100 for the full control effect; nearly all actives have a fitted effect of over 50% in size
# G9a block: inhibitors of human histone lysine methyltransferase G9a. Q96KQ7. Potency, µM (titrated, usually from 102 µM), inactives show at the highest dose activity, negative = inhibition, most hits filed as inhibitors. G9a H3K9 monomethylation, AlphaScreen, 2 h. actives 8.8% (n = 350,000); note: % is set by controls: 0 for no effect and ±100 for the full control effect; nearly all actives have a fitted effect of over 75% in size
#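 Readings reflect AlphaScreen signal from monomethyl-H3K9 antibody detection. HMT at 20 nM; substrate b-H3K9 500 nM; cofactor SAM 20 uM; 2 h RT reaction; compounds tested as titrations in qHTS with 15 min preincubation.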
# * marks the source's active call; other numbers are inactive results; ? = inconclusive; nt = no result given; [ ] = dose if it differs, or a comment. Shown are actives, neighbours in structure and some others; about 12% of the full set was active somewhere. Calls come from the whole dose curve; as a rule, active = well fitted curve in the direction sought with a large enough effect; inconclusive = small, poorly fitted or top-dose-only effect, or another doubt; inactive = no such curve, though single readings can be large; an effect the other way counts as inactive or inconclusive. Potency is the fitted concentration of half-maximal effect.
SMILES,HP1b binding inh,L3MBTL1 block,BAZ2B block,Sfp PPTase inh,JMJD2A Tudor,G9a block
Cn1c(/C=N/Nc2nc3ccccc3[nH]2)nc2ccccc21,21%,-28%,32µM*,-8%,?,-42%
CC1=CC2=NC(=O)/C(=C\c3ccc(-c4cccc(Cl)c4)o3)C(=N)N2O1,22%,1%,3%,-6%,-1%,1%[59 µM]
COc1cccc(/C=C2\SC(=S)N(N3C(=O)CCCC3=O)C2=O)c1,?,-10%,25µM*,1%,-85%,22µM*
Cc1ccc(NS(=O)(=O)c2cccc(C(=O)NCC(c3ccco3)N3CCCCC3)c2)cc1 (stereo not given),-1%,nt,?,2%,-33%,nt
Cc1cccc(N2C(=O)NC3(CCCCC3)C2=O)c1,49%,nt,5%,2%,-10%,-4%
O=C(c1ccc(-c2ccccc2Cl)o1)N1CCCCCCC1,?,nt,nt,nt,116%,nt
CC1(C)CC(=O)C2=C(C1)Nc1ccccc1N=C2,nt,3%,-30%,40µM*,nt,8.9µM*
CC(=O)Nc1ccc(C2Sc3ccccc3NC3=C2C(=O)c2ccccc23)cc1 (stereo not given),?,nt,nt,nt,13µM*,18µM*
O=Nc1c(-c2c(O)[nH]c3cc(Br)ccc23)[nH]c2ccccc12,4µM*,nt,4µM*,-18%,3.2µM*,8.4µM*
Cc1nc(C)c(CCNS(=O)(=O)c2ccc(C)c(C)c2)s1,29%[57 µM],nt,1%,nt,-10%,0%[59 µM]
CCc1ccc(-n2nc(C)c3c(C)cc(=O)n(CC(=O)Nc4ccc(C(C)=O)cc4)c32)cc1,6%,nt,-1%,nt,-19%,13%[59 µM]
COc1ccc(OC)c(/C=C2\Oc3cc(OCC(=O)N4CCC(C(=O)O)CC4)ccc3C2=O)c1,31%,nt,11%,16µM*,-6%,26%[12.7 µM]
COc1ccc(CCNC(=O)COC(=O)c2cc(Cl)nc(Cl)c2)cc1,33%,3%,nt,nt,1%,nt
CCCCc1nc(SCC(=O)N2CCOCC2)c2c(=O)n(C)c(=O)n(C)c2n1,18%,nt,-16%,8%,-23%,4%
COc1cc(N2CCCC2)ccc1C=O,9%,-6%,4%,4%,-11%,5%
CCN1CCN(C(c2cccc(OC)c2)c2sc3nc(C)nn3c2O)CC1 (stereo not given),22%,13%,-1%,3%,-24%,7%[59 µM]
C#CCOCCOCCOCCNc1nc(N2CCN(C(=O)CCCCCCCCCCNC(=O)[C@H](CCCCN)n3cc(CCCC(=O)O)nn3)CC2)nc(N2CCN(C(=O)CCCCCCCCCCNC(=O)[C@H](CCCN=C(N)N)n3cc(C[C@@H](C)CC)nn3)CC2)n1,-23%,-2%,50µM*,nt,56µM*,8%[2.33 µM]
CCOc1ccc(/C=N/N2CCN(Cc3ccccc3)CC2)cc1,?,?,50µM*,2%,?,40µM*
O=C(CCc1nc2ccccc2c(=O)[nH]1)Nc1cc(Cl)ccc1N1CCCC1,35%,-6%,6%,nt,-7%,14µM*
COc1cccc(-c2ccc3ncnc(N(C)C)c3c2)c1,nt,nt,nt,?,nt,4%[0.501 µM]
COc1ccccc1C(CCN(Cc1cccs1)C(C)=O)c1ccco1 (stereo not given),8%,-2%,79µM*,20µM*,-28%,45µM*
Cc1ccc(S(=O)(=O)n2cnc3cc([N+](=O)[O-])ccc32)cc1C,37%,7%,?,4%,-34%,-2%[12.7 µM]
CC1CCc2c(sc3ncnc(SCC(=O)Nc4ccc(C(=O)O)cc4)c23)C1 (stereo not given),15%,nt,-22%,-7%,-2%,9%
CC1OC(OC2C(OC3C(O[C@H]4CC[C@]5(C)C6C=C[C@]78OC[C@@]9(CC[C@@H](C)[C@H](C)C97)[C@H](O)C[C@@]8(C)[C@]6(C)CC[C@H]5C4(C)C)OC(C)C(O)C3O)OC(CO)C(O)C2O)C(O)C(O)C1O (stereo not given in full),nt,nt,?,79µM*,nt,-15%[12.7 µM]
Cc1cc(C)nc(NC(N)=S)n1,30%,0%,-9%,19%,-4%[11.4 µM],?
O=C(COc1ccc(Br)cc1)N1CCN(c2ccc([N+](=O)[O-])c(N3CCCCC3)c2)CC1,-9%,?,-13%,11%,?,35µM*
Cc1nn(S(=O)(=O)c2ccccc2)c(C)c1S(=O)(=O)N1CCOCC1,43%[57 µM],nt,-27%,6%,-27%,79µM*
Cc1cccc(N2C(S)=C(C#N)C(=O)NC23CCCCC3)c1,35%,-2%,?,79µM*,-18%,?

# Screens: PubChem, National Center for Advancing Translational Sciences (NCATS)
